Measured values as given in the supplement of paper PMC6555819.

Columns and labels:
Assay in all cases: PBM binding z-score (relative to random genomic background probes); higher = stronger binding; sequences stand for … in GC…GCGATTGACAGCGTAGAATGAAGG
[1] = system: PPARg:RXRa DBDmut IVT, anti-RXR (DBD mutation: RXRa K156A/R161A, NR concentration 270 nM, RXRa partner concentration 90 nM)
In short: (§1)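 Random background probes are the reference for binding z-scores. These scores derive from regression-normalized fluorescence on custom Agilent 4×180K protein-binding microarrays incubated 1 h with ligand-free nuclear receptor dimers. Binding was detected with antibodies against each partner (one per run).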

[2] = system: PPARg:RXRa IVT, anti-PPARg (NR concentration 270 nM, RXRa partner concentration 90 nM)
In short: as §1

[3] = system: PPARg DBDmut:RXRa IVT, anti-PPARg (DBD mutation: PPARg1 K132A/R137A, NR concentration 270 nM, RXRa partner concentration 90 nM)
In short: as §1

[4] = system: PPARg DBDmut IVT, anti-PPARg (DBD mutation: PPARg1 K132A/R137A, NR concentration 270 nM)
In short: as §1

[5] = system: PPARg homodimer (NR concentration 180 nM)
In short: as §1

[6] = system: PXR:RXRa (NR concentration 270 nM, RXRa partner concentration 90 nM)
In short: as §1

[7] = system: PXR homodimer (NR concentration 270 nM)
In short: as §1

[8] = system: RARa:RXR (NR concentration 270 nM, RXRa partner concentration 90 nM)
In short: as §1

[9] = system: RARa homodimer (NR concentration 270 nM)
In short: as §1

[10] = system: RARb:RXRa (NR concentration 270 nM, RXRa partner concentration 90 nM)
In short: as §1

| Sequence | PBM binding z-score [1] | PBM binding z-score [2] | PBM binding z-score [3] | PBM binding z-score [4] | PBM binding z-score [5] | PBM binding z-score [6] | PBM binding z-score [7] | PBM binding z-score [8] | PBM binding z-score [9] | PBM binding z-score [10] |
| --- | --- | --- | --- | --- | --- | --- | --- | --- | --- | --- |
| GCATATAGGTAATACAAGGTGGAAGTCCGATTGT | 4.14 | 2.47 | 1.2 | 0.302 | -0.138 | 0.192 | 0.041 | 0.731 | 0.593 | 0.0105 |
| ATCGAATGGTCGACGAGGTGAGTATACACCGTTT | -0.664 | 0.567 | -0.0586 | -0.0219 | -0.342 | -0.323 | -0.282 | -0.136 | -0.0822 | 0.37 |
| ATATATAGGTTACATCCGGGTCATTCAGGCTATG | 7.41 | 7.26 | 3.67 | 2.9 | 2.67 | 4.12 | 2.95 | 4.05 | 1.77 | 2.51 |
| TTACCAAGGTGAAAGGTCTTTGATGCACGCCTTG | 2.19 | 4.37 | 0.282 | 0.356 | 1.16 | 1.19 | -0.419 | 1.96 | 0.0646 | 1.96 |
| TCTCGGAGGACACGATAGGTCAGAGCTCGACATC | 1.4 | 0.606 | -0.736 | -0.55 | 0.932 | 0.843 | -0.337 | 1.59 | -0.7 | 2.66 |
| CCTATTAGTTGACCATAAGGGCGACCGAAGCTCG | 0.603 | 0.201 | -0.102 | 0.933 | 2.13 | 0.235 | 0.541 | 0.509 | 1.68 | 0.951 |
| CCTATTCGTTGACCATAAGGGCAACCGAAGCTCG | 0.434 | 0.637 | 0.0621 | 0.266 | 1.7 | 0.841 | 0.82 | 1.41 | 1.43 | 1.82 |
| GCTCTGAGGACAAGGTCAGAGCTTTGTCCGTAGA | 0.898 | 1.09 | -0.229 | -0.596 | 0.274 | 2 | -0.088 | 2.88 | -0.844 | 3.61 |
| ATCGCTAGGTAAAGTTCAGTGAAAGATCGATAGA | -0.192 | 0.414 | -0.0288 | -0.241 | 0.606 | 1.42 | 1.26 | 0.812 | -0.216 | 2.37 |
| CCTGCTAGGTCATGGTCAGCTGATCTACAGTATG | 4.74 | 4.18 | 0.184 | 0.177 | 2.39 | 2.18 | -0.463 | 2.89 | -0.136 | 4.21 |
| ATCTGTAGGTTAGCTGGGGTCATTCAGACTAGGC | 2.69 | 2.92 | 1.42 | 1.67 | 2.28 | 6.74 | 4.22 | 6.24 | 1.28 | 3.19 |
| CCTTACGGGTCACTCCAGGTTATTGCATCGGAGT | 2.64 | 3.54 | 0.677 | 1.01 | 2.9 | 5.46 | 0.3 | 4.02 | 1.23 | 3.56 |
| CCTCGGAGGGCAGAAGGTCAGAGCTGTCCGCTTT | 0.357 | 0.981 | -1.69 | -1.6 | 0.905 | 1.94 | -0.405 | 2.53 | -0.604 | 3.69 |
| TGAAAGAGGTTATAAGATCAGGGAACGTTGCAAA | -0.304 | 0.748 | -0.617 | 0.266 | 0.0455 | 0.781 | -0.571 | 1.59 | -0.227 | 1.56 |
| TCTTGTGGATCAACAGGAGGTTAAGAAAGATCGA | 1.35 | 0.812 | 0.186 | 1.07 | 0.476 | 0.621 | -0.304 | 0.932 | -0.244 | 0.59 |
| GCTTGTAGATCACGGTTAAGAAAGACTAAGCTAA | 2.32 | 1.04 | -0.32 | -0.283 | 0.0431 | -0.49 | -0.193 | -0.247 | 0.0308 | -0.178 |
| CATACAGGGTCAGCCAGGCCAGAGTAGGGACGGC | 1 | 2.6 | 0.502 | 0.692 | 1.27 | 2.5 | 0.168 | 3.13 | 0.562 | 4.1 |
| ACTAGCAGGCCAAGTTTGTGTCACTCAAACAAAG | 0.66 | 0.636 | -0.284 | -0.278 | -0.972 | -0.323 | -0.685 | -0.217 | -0.826 | 0.471 |
| CCTCAGAGGACAACAGGAGGTCAGAGCTGCCAGA | 0.559 | 0.422 | -0.428 | -1.85 | 1.69 | 2.04 | 0.295 | 2.24 | 0.569 | 3.46 |
| TCATATAGGTAAAAGGTGTAAGTCGGTGTGGTAA | 4.99 | 3.58 | 1.13 | 0.898 | 1.04 | 0.588 | 0.592 | 0.719 | 0.894 | 0.49 |
| CGAACTAGGTCAGAACACGACAGTGAAGGATGAT | 7.06 | 7.2 | 1.44 | 1.71 | 1.06 | 0.221 | 0.0475 | 0.721 | 0.743 | 2.84 |
| TCTTGTAGGTCAACAGGAGGTTAAGAAAGATCGA | 6.99 | 8.17 | 2.81 | 3.87 | 2.63 | 3.9 | -0.245 | 4.71 | 0.468 | 4.57 |

| Sequence | PBM binding z-score [1] | PBM binding z-score [2] | PBM binding z-score [3] | PBM binding z-score [4] | PBM binding z-score [5] | PBM binding z-score [6] | PBM binding z-score [7] | PBM binding z-score [8] | PBM binding z-score [9] | PBM binding z-score [10] |
| --- | --- | --- | --- | --- | --- | --- | --- | --- | --- | --- |
| TAGCCTAAGTCAGATCGGGCCAGTATACGCTATA | -0.799 | -0.632 | -0.42 | -0.19 | -0.984 | -0.436 | -0.363 | -0.593 | -0.92 | -0.258 |
| CGAACTAGGTCAAGGACATTGAATCTCCGCACGC | 8.24 | 7.84 | 1.49 | 0.731 | 1.29 | 1.56 | 0.252 | 2.12 | 0.87 | 3.98 |
| ATCGAAAGGTCGAGGTGACTATAGAGAAAGGGAA | 0.438 | 2.86 | 1.24 | 0.771 | 1.35 | 2.56 | 0.185 | 3.53 | 0.636 | 4.21 |
| GATACAGGTTCAGCTAGAGGCCAGAGTATGGAAA | -0.632 | -0.397 | -0.984 | -1 | 0.61 | 1.19 | -0.0373 | 1.64 | 0.321 | 1.35 |
| GCTATTAGTTGAAAGAGCAACCGAATGATTCTCG | 0.238 | -0.404 | 0.37 | 0.517 | 0.13 | -0.39 | -0.276 | -0.118 | 0.294 | -0.146 |
| CAAACTAGGTCAAAGGTCAAATTCGAGCCAACCA | 8.73 | 9.36 | 7.2 | 6.6 | 8.4 | 7.16 | 1.57 | 8.86 | 3.32 | 5.62 |
| ATCTCTAGGTAAAGATCAGTGAAAGATCGATAGA | 1.79 | 1.45 | 0.659 | 1.08 | 0.78 | -0.0968 | 0.169 | 0.174 | 0.687 | 0.0569 |
| GCGACTGGGGCATAGCAGGTTACCATAAGGTTGG | 3.87 | 2.96 | -0.728 | -0.706 | -0.174 | 0.0194 | -0.519 | 0.4 | -0.975 | 0.81 |
| TCTCAGAGGACACGAAGGTCAGAGCTTTCCAGAG | 1.91 | 1.5 | -0.856 | -1.02 | 1.11 | 2.05 | 0.954 | 2.02 | -0.195 | 3.78 |
| CCAGACAGGTGAGAAGGAAACTCAGCCTCGATTA | 1.07 | 0.281 | 0.656 | -0.614 | 0.615 | -0.158 | 0.143 | 0.0468 | 0.447 | 0.0743 |
| CCTTACGGCTCACTCCAGGTTATAGCATCGGAGT | 0.594 | -0.0865 | -0.339 | -0.313 | 0.301 | -0.0761 | 0.257 | 0.372 | 0.095 | 0.00286 |
| TCTATTAGTTGAAGGGCAACCCACGAGTCCGTTT | 2.65 | 0.706 | 0.623 | 0.929 | 1.43 | 1.02 | 1.09 | 0.823 | 1.21 | 1.65 |
| AGTCAAAGTTCAGGACGAGGTAACGGAAAGCACG | -0.203 | 2.06 | 0.787 | 0.337 | 2.37 | 2.66 | 1.31 | 2.62 | 0.344 | 4.22 |
| CGTCAAAGTTCAACTAAGGTAACGTACAGCACGC | 0.621 | 2.54 | 0.979 | 0.528 | 3.88 | 5.9 | 4.77 | 4.72 | 2.23 | 5.42 |
| TGTCAAAGTTCAAAGGTAACGTCAGTATCCACAC | 0.357 | 4.74 | 1.94 | 1.89 | 4.29 | 5.89 | 3.43 | 6.36 | 0.737 | 5.36 |
| CAGCCTAGGTCAGGGCCAGGATAGGAGGAACGTT | 1.16 | 1.82 | -0.747 | -1.27 | 0.00488 | 0.262 | -0.967 | 0.879 | -0.655 | 3.49 |
| ATCTCTAGGTAAAGTTCTGTGAAAGATCGATAGA | 2.44 | 1.61 | 1.11 | 1.68 | 1.26 | 0.0126 | 0.619 | 0.484 | 0.939 | 0.419 |
| TTACCAAGGTGAAGTTCGTTGATCCCTCTGTAGA | 2.04 | 2.68 | 0.229 | 0.131 | 0.308 | 1.23 | 0.329 | 0.86 | -0.298 | 1.75 |
| ATAATGAGGTTATTAAGATCAGGGAATTGCGGTC | 3.45 | 3.21 | 1.46 | 0.952 | 1.12 | 1.58 | 0.876 | 1.76 | 0.951 | 1.47 |
| TCTTGTAGATCAAGCAGGTTAAGAATGCCTGAGT | 1.49 | 0.313 | -0.142 | 0.577 | -0.335 | 0.291 | -0.153 | 0.248 | -0.193 | 0.0521 |
| CCTACTGGGCCATCAGTTCATTGATATCAACGTT | 4.11 | 3.98 | 0.61 | 0.651 | 0.245 | 1.18 | 2.78 | 0.106 | 0.0148 | 0.462 |
| CCAGACAGGTGCAAGGTAACTCAGTCTGGTACGC | -0.395 | -0.318 | -0.426 | -0.666 | -0.0621 | -0.444 | -0.237 | -0.146 | -0.328 | -0.0725 |
